{"source": "PubChem BioAssay (NCATS)", "note": "Results filed as inconclusive are left out. Where a call stands in place of a potency, no number is given. Activity calls are given as the source filed them. Calls follow the shape of the dose curve; as a rule, active = well fitted cell-killing curve with a large enough effect; inconclusive = small, poorly fitted or top-dose-only effect; inactive = flat fitted curve, though single readings scatter. Potency is read from the fitted curve at half-maximal effect.", "data": [{"experiment": "Quantitative highthroughput screen to assess conditional lethalithy of P12 Ichikawa cells grown in RPMI1640 with dialyzed fetal bovine serum (RPMI+ds) (AID 1963880); also: nearly all actives have a fitted effect of over 35% in size", "conditions": "ATP luminescence, 48 h; Potency: P12-Ichikawa viability; series mostly up to 45.8 µM", "in_short": "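Each medium arm—HPLM with 10% dialyzed FBS, or RPMI1640 with 5 mM glucose and 10% untreated or dialyzed FBS—was screened against an 11-point, 3-fold compound titration for 48 h at 37 °C, with CellTiter-Glo luminescence as endpoint.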", "values": [{"compound": "NS(=O)(=O)OC[C@@H]1C[C@@H](n2ccc3c(N[C@H]4CCc5ccccc54)ncnc32)C[C@H]1O", "Potency": "1660 nM (active)"}, {"compound": "CCNC(=O)[C@H]1O[C@@H](n2cnc3c(N)nc(NCCc4ccc(CCC(=O)O)cc4)nc32)[C@H](O)[C@H]1O", "Potency": "inactive"}, {"compound": "CC(C)(C)OC(=O)N[C@H]1CCCCCC=C[C@@H]2C[C@@]2(C(=O)NS(=O)(=O)C2CC2)NC(=O)[C@@H]2C[C@@H](OC(=O)N3Cc4cccc(F)c4C3)CN2C1=O", "Potency": "inactive"}, {"compound": "Cc1nc(NC(=O)N2CCC[C@@H]2C(N)=O)sc1-c1ccnc(C(C)(C)C(F)(F)F)c1", "Potency": "5900 nM (active)"}, {"compound": "Cc1c(Cn2c(C)nc3c(C(=O)O)cc(N4CCOCC4)cc32)cccc1C(F)(F)F", "Potency": "inactive"}, {"compound": "C=CC1=C(C(=O)O)N2C(=O)[C@@H](NC(=O)C(=NO)c3csc(N)n3)[C@H]2SC1", "Potency": "inactive"}, {"compound": "O=C1Nc2ccc(I)cc2C1=Cc1cc(Br)c(O)c(Br)c1", "Potency": "inactive"}, {"compound": "CN(N=O)C(=O)N[C@H]1C(O)OC(CO)[C@@H](O)[C@H]1O", "note": "(some centres not stated)", "Potency": "inactive"}, {"compound": "OCC(O)C(O)C(O)CO", "note": "(configuration not stated)", "Potency": "inactive"}, {"compound": "Cc1cc(CS(=O)(=O)c2ccccc2)cc(OCc2ccc(CN3CCC[C@H]3CO)cc2)c1", "Potency": "1180 nM (active)"}, {"compound": "NC(=O)c1cccc(N)c1", "Potency": "inactive"}, {"compound": "O=C(C=Cc1ccc(/C=C/C(=O)Nc2ccc(C3=NCCN3)cc2)cc1)Nc1ccc(C2=NCCN2)cc1", "Potency": "inactive"}, {"compound": "CC(=O)[C@]1(O)Cc2c(O)c3c(c(O)c2[C@@H](O[C@H]2C[C@H](N)[C@@H](O)[C@H](C)O2)C1)C(=O)c1ccccc1C3=O", "Potency": "1480 nM (active)"}, {"compound": "Cn1cc(-c2ccc3nnc(C(F)(F)c4ccc5ncccc5c4)n3n2)cn1", "Potency": "inactive"}, {"compound": "Fc1ccc(C(c2ccc(F)cc2)N2CCN(CC=Cc3ccccc3)CC2)cc1", "Potency": "inactive"}, {"compound": "N#CC(=C(O)c1ccc(Cl)cc1Cl)c1nc2cc(Cl)ccc2c(=O)[nH]1", "Potency": "inactive"}, {"compound": "CC(C)c1nn(-c2c(Cl)cccc2Cl)c2nc(Cc3ccc(OCCO)cc3)[nH]c(=O)c12", "Potency": "148 nM (active)"}, {"compound": "OC(CN1CCN(c2cccc(Cl)c2)CC1)C(c1ccccc1)c1ccccc1", "note": "(configuration not stated)", "Potency": "743 nM (active)"}, {"compound": "Cc1ccc(Nc2cc(-c3cccc(N4C(=O)c5ccccc5C4=O)c3)ncn2)cc1NS(C)(=O)=O", "Potency": "inactive"}, {"compound": "C=C1C[C@@]2(O)O[C@@]3(C[C@H]2C(C)C)[C@H](C)CC[C@H]13", "Potency": "inactive"}, {"compound": "CC(C=CC=C(C)C=CC1=C(C)CCCC1(C)C)=CC=CC=C(C)C=CC=C(C)C=CC1=C(C)CCCC1(C)C", "Potency": "inactive"}, {"compound": "COc1ccc(-c2cc(=O)c3c(O)cc(O[C@@H]4O[C@H](CO[C@@H]5O[C@@H](C)[C@H](O)[C@@H](O)[C@@H]5O)[C@@H](O)[C@H](O)[C@@H]4O)cc3o2)cc1O", "Potency": "inactive"}]}]}
